# Test results as given in the supplement of paper PMC6411743.
# ± gives the standard deviation of the averaged measurements. Targets with the largest changes are over-represented here; the source holds about 5,400 in all.
# Biological target: T1, NUFIP2 (UniProt Q7Z417)
# T1 sequence (whole entry): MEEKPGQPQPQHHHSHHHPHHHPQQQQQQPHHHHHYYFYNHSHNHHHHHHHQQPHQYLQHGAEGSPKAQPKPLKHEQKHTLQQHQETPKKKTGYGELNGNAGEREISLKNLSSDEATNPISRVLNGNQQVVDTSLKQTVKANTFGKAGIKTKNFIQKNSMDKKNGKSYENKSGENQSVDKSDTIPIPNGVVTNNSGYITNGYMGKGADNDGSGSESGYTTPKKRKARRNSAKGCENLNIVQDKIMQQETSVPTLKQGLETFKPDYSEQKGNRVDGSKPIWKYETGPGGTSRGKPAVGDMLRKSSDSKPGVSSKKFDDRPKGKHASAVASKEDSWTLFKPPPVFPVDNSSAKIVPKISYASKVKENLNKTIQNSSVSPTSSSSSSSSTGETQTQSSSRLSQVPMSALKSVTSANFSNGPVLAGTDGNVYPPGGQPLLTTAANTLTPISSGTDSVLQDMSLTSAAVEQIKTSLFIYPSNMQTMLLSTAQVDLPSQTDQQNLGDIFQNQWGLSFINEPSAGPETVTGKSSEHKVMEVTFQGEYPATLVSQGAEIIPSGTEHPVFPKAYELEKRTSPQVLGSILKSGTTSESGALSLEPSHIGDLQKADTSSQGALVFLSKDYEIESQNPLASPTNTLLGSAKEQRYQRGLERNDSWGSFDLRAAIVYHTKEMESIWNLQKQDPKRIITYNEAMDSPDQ
# Assay: NP40-soluble protein abundance relative to vehicle (solubility fold change) (ratio); higher = more soluble protein in presence of GTP
# Experimental: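 Solubility proteome profiling in Jurkat crude lysate. Lysate was treated with Mg-GTP (0.1-10 mM) for 10 min at room temperature and 3 min at 37 °C, then solubilised with 0.8% NP40 and benzonase, followed by ultracentrifugation. Proteins were quantified by TMT10 LC-MS/MS; the value is the NP40-soluble abundance relative to the NP40-processed vehicle, from 3 independent experiments.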
smiles,measurement,setting,value
Nc1nc2c(ncn2[C@@H]2O[C@H](COP(=O)(O)OP(=O)(O)OP(=O)(O)O)[C@@H](O)[C@H]2O)c(=O)[nH]1 [guanosine triphosphate],NP40-soluble protein abundance,concentration: 0.1mM,0.964 ± 0.079
same,NP40-soluble protein abundance,concentration: 0.5mM,0.977 ± 0.14
same,NP40-soluble protein abundance,concentration: 1mM,1.06 ± 0.12
same,NP40-soluble protein abundance,concentration: 2mM,1.07 ± 0.15
same,NP40-soluble protein abundance,concentration: 4mM,1.17 ± 0.15
same,NP40-soluble protein abundance,concentration: 6mM,1.21 ± 0.15
same,NP40-soluble protein abundance,concentration: 8mM,1.28 ± 0.089
same,NP40-soluble protein abundance,concentration: 10mM,1.34 ± 0.13
